Source: PubChem BioAssay (The Scripps Research Institute Molecular Screening Center)
PREPL inh: inhibitors of human prolyl oligopeptidase-like enzyme PREPL. recombinant PREPL, fluorescence polarization activity-based probe. inhibition, % at 5.96 µM. 320,000 tested, 0.68% active; in the data active = inhibition above about 43%
LYPLA1 counter: counter-screen for PME1 inhibitors: inhibitors of human LYPLA1. O75608. recombinant LYPLA1, FP-Rh probe fluorescence polarization. inhibition, % at 5.9 µM. 320,000 tested, 0.16% active;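 active = inhibition above the mean of all tested compounds plus 3 SD, set per campaign, cut at about 14% in these data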;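 note: inhibitors block serine hydrolase probe labeling of LYPLA1 so polarization falls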
Target sequence (O75608 whole entry, looked up): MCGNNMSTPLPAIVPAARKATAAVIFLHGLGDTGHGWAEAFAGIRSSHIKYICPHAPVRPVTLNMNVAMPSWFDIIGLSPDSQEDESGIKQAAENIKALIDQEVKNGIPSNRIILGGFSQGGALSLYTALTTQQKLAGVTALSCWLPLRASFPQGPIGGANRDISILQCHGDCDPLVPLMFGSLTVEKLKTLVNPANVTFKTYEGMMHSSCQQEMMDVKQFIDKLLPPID
GSTO1 counter: counter-screen for RBBP9 inhibitors: inhibitors of human GSTO1 | P78417 | recombinant GSTO1, activity-based probe fluorescence polarization | inhibition, % at 5.96 µM | 300,000 tested, 1.1% active;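 active = inhibition above the campaign mean inhibition plus 3 SD, cut at about 35% in these data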
Fam108B counter: blocks mouse Fam108B hydrolase in RBBP9 counter-screen. recombinant Fam108B, FP-Rh probe fluorescence polarization. 300,000 tested, 0.33% active. inhibition, % at 9.51 µM. AID 1947;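 active = inhibition above the screen mean inhibition plus 3 SD, computed separately per campaign, cut at about 18% in these data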;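 note: inhibitors lower polarization as less probe binds the enzyme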
PME-1 inh: PME-1 (human) inhibition | Q9Y570 | recombinant PME-1, FP-Rh probe fluorescence polarization | inhibition, % at 5.9 µM | 320,000 tested, 0.53% active | AID 2130;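 active = inhibition above the campaign mean of all compounds plus 3 SD, cut at about 26% in these data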;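 note: competitive labeling of PME-1 active site by serine hydrolase directed probe; inhibitors block probe labeling so polarization falls and inhibition rises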
Target sequence (Q9Y570 whole entry, looked up): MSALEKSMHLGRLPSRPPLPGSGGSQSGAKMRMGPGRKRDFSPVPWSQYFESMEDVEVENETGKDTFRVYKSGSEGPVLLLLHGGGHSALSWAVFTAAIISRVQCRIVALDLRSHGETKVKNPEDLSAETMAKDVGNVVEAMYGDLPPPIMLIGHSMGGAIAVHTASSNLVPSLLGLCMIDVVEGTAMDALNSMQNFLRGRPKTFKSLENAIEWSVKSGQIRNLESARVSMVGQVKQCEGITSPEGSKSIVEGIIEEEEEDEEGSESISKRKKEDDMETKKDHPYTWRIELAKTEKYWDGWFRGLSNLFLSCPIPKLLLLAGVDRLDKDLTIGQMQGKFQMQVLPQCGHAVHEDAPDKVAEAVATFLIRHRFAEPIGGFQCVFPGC
LYPLA2 counter: LYPLA2 (human) inhibition in PME1 counter-screen; O95372; recombinant LYPLA2, FP-Rh probe fluorescence polarization; inhibition, % at 5.9 µM; 320,000 tested, 0.38% active; AID 2177;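 active = inhibition above the screen-wide mean plus 3 SD, limit set per campaign, cut at about 26% in these data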
LYPLA1 conf: LYPLA1 (human) inhibition, confirmation counter-screen; shares compounds with LYPLA1 counter; recombinant LYPLA1, FP-Rh probe fluorescence polarization; inhibition, % at 5.9 µM; 480 tested, 69% active;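 active = mean inhibition across replicates above the hit cutoff set in the primary screen, cut at about 15% in these data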;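 note: loss of FP-Rh probe labeling of LYPLA1 seen as lower polarization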
LYPLA2 conf: LYPLA2 (human) inhibition, confirmation counter-screen. shares compounds with LYPLA2 counter. recombinant LYPLA2, FP-Rh probe fluorescence polarization. inhibition, % at 5.9 µM. 1,100 tested, 72% active. AID 2232;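 active = mean inhibition across replicates above the hit cutoff set in the primary screen, cut at about 26% in these data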;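 note: blocked labeling of the enzyme by serine hydrolase FP-Rh probe lowers polarization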
Large screens that a line does not name were inactive (follow-up assays come after a bar, where shown). Shown are actives, neighbours in structure and some others; about 1.9% of the full set was active somewhere.

COc1ccc(N2CCN(C(=O)C3CCC(Cn4c(=S)[nH]c5ccccc5c4=O)CC3)CC2)cc1 (stereo not given)	LYPLA1 counter 39.8, LYPLA2 counter 83.1 | LYPLA1 conf 43.1 | LYPLA2 conf 84.1
CC(C)[C@@H]1CC[C@@H](C)C[C@H]1OC(=O)C[n+]1cc(-c2ccc(Cl)cc2)n2c1CCCCC2	none
C#CCN1c2ccccc2Sc2cccnc21	LYPLA1 counter 17.4, PME-1 inh 28.6 | LYPLA1 conf inactive
CCCOC(=O)c1ccc(Oc2coc3c(CN(CC)CC)c(O)ccc3c2=O)cc1	LYPLA1 counter 30.2, LYPLA2 counter 33.7 | LYPLA1 conf 32.5 | LYPLA2 conf 28.4
Cc1cc(Cl)cc(C)c1OCC(=O)N1CCN(c2ncccn2)CC1	none (no result: GSTO1 counter, Fam108B counter)
CC1CCCN(C(=O)c2cn(-c3ccccc3)nc2-c2cccnc2)C1 (stereo not given)	none
CSc1ccccc1OCc1cc(C(=O)N2CCC(Oc3cccnc3)CC2)no1	LYPLA1 counter 35.6, LYPLA2 counter 35.5 | LYPLA1 conf 47.5 | LYPLA2 conf 38.8
CC(=O)N1C(=O)C2(C(C#N)=C(N)Oc3c2c(C)nn3-c2ccccc2)c2ccccc21 (stereo not given)	none
O=C(CN1C(=O)/C(=C\c2ccco2)SC1=S)Nc1ccc(O)cc1C(=O)O	none
CC#CC(=O)N1CCC(n2nccc2NC(=O)c2ccc3c(c2)OCO3)CC1	LYPLA1 counter 26.0, LYPLA2 counter 31.0 | LYPLA1 conf 36.6 | LYPLA2 conf 30.1
O=C(c1cccc(O)c1)N1CCN(C(=O)C2CC2)CC1	none (no result: LYPLA1 counter, GSTO1 counter, Fam108B counter, PME-1 inh, LYPLA2 counter)
Cc1cccc(C(=O)NC(NCc2ccco2)C(Cl)(Cl)Cl)c1 (stereo not given)	LYPLA1 counter 16.8 | LYPLA1 conf inactive
O=C(NCc1cccnc1)c1ccc(-c2cc3ccccc3oc2=O)cc1	none
CCOC(=O)Cn1c(=O)c(C#N)cn(C(C)C)c1=O	none
CC(C)(C)c1ccc(N2C(=O)Cc3c2nc(N)c(C#N)c3N)cc1	none
COc1ccc(S(=O)(=O)n2oc(=O)cc2-c2ccccc2)cc1	none
COc1ccc(C(=O)NC(=S)Nc2ccc(CN3CCOCC3)cc2)cc1Br	LYPLA1 counter 15.1, LYPLA2 counter 43.7 | LYPLA1 conf 21.8 | LYPLA2 conf 47.3
O=C(c1cccc(Cl)c1)N1CCN(S(=O)(=O)c2ccc(Cl)s2)CC1	none (no result: GSTO1 counter, Fam108B counter)
O=C(CN1C(=O)NC2(CCCc3ccccc32)C1=O)c1ccc(Br)cc1 (stereo not given)	none
O=C(/C=C/c1ccc(Br)cc1)N1CCN(c2cccc(C(F)(F)F)c2)CC1	LYPLA1 counter 46.3, LYPLA2 counter 77.9 | LYPLA1 conf 48.8 | LYPLA2 conf 62.9
O=S(=O)(NC1CCN(S(=O)(=O)c2ccc3c(c2)OCCO3)C1)c1c(F)cccc1F (stereo not given)	none (no result: GSTO1 counter, Fam108B counter)
O=C(C1CCC(Cn2c(=O)[nH]c3ccccc3c2=O)CC1)N1CCN(c2ccccc2)CC1 (stereo not given)	none
COC(=O)COC(=O)c1ccc(O)cc1	LYPLA1 counter 14.9 | LYPLA1 conf inactive
COCCNC(=O)CN(Cc1ccccc1)S(=O)(=O)c1ccc2nc(C)sc2c1	none
CC(=O)N1CCc2[nH]c3ccccc3c2C1	none
Cc1cc(CNC(=O)C2(C(F)(F)F)CC(CCCO)CCCO2)nn1C (stereo not given)	none
COc1cccc(CNC(=O)C(=O)N2CCC3(CC2)OCCN3S(=O)(=O)c2ccc(C)cc2)c1	none
COc1ccc(NC(=O)Cn2c([N+](=O)[O-])cnc2C)cc1Cl	none
COC(=O)c1ccc2c(c1)SC1=C(CCCC1=O)N2	LYPLA1 counter 28.0, PME-1 inh 28.8, LYPLA2 counter 27.3 | LYPLA1 conf 18.9 | LYPLA2 conf inactive
CCCCN(CCCNC(=O)Cn1nc(CC)n2c(cc3sc(C)cc32)c1=O)Cc1ccccc1	none
O=C(OC1CCOC1=O)c1ccc(Cl)c(S(=O)(=O)N2CCOCC2)c1 (stereo not given)	none (no result: GSTO1 counter, Fam108B counter)
Cc1ccc(CN2CCN(/N=C\c3cccc([N+](=O)[O-])c3)CC2)cc1	LYPLA1 counter 16.6, LYPLA2 counter 28.2 | LYPLA1 conf 19.1 | LYPLA2 conf 35.0
CSc1cccc(CNC(=O)C2CCC(=O)N(CCCN3CCCC3=O)C2)c1 (stereo not given)	none
COc1ccc(C(=O)NC(=S)Nc2ccc(N3CCOCC3)cc2)cc1Cl	LYPLA1 counter 14.2, LYPLA2 counter 39.1 | LYPLA1 conf 24.8 | LYPLA2 conf 54.7
CC(=O)c1ccc(OCc2cc(C(=O)N(C)CCOc3ccc(C)cc3)no2)cc1	LYPLA1 counter 20.3, LYPLA2 counter 26.1 | LYPLA1 conf 22.7 | LYPLA2 conf inactive
COc1ccc(N(C(=O)c2cnccn2)C(C(=O)NC2CCCCC2)c2ccc(Cl)cc2)cc1 (stereo not given)	none
Cc1ccc(OCC(=O)N2CCN(C(=O)CCC3CCCC3)CC2)cc1	LYPLA1 counter 61.3, LYPLA2 counter 26.6 | LYPLA1 conf 66.2 | LYPLA2 conf inactive
CC(C)CCNC(=O)NC(=O)COC(=O)/C=C/c1cccc([N+](=O)[O-])c1	LYPLA1 counter 24.6, LYPLA2 counter 30.0 | LYPLA1 conf 31.2 | LYPLA2 conf 32.5
O=C(COc1ccc(Cl)cc1)N1CCN(c2ccc([N+](=O)[O-])c(N3CCOCC3)c2)CC1	LYPLA1 counter 67.8, LYPLA2 counter 32.0 | LYPLA1 conf 75.3 | LYPLA2 conf 28.7
CCc1ccc(-c2csc(NC(=O)C3=COCCO3)n2)cc1	none (no result: GSTO1 counter, Fam108B counter)
COc1ccccc1C(=O)NCC(=O)N=Nc1c(O)n(C(C)C)c2ccccc12	LYPLA1 counter 19.9 | LYPLA1 conf 26.7
O=C(COc1ccccc1Cl)Nc1ccc(N2CCCC2)cc1	LYPLA1 counter 33.2, LYPLA2 counter 26.9 | LYPLA1 conf inactive | LYPLA2 conf inactive
O=C(C1CCC(Cn2c(=S)[nH]c3ccccc3c2=O)CC1)N1CCN(c2ccccc2)CC1 (stereo not given)	LYPLA1 counter 35.5, LYPLA2 counter 53.0 | LYPLA1 conf 45.2 | LYPLA2 conf 52.3
CCOC(=O)C1CCN(c2ncnc3c2nnn3Cc2ccccc2Cl)CC1	LYPLA1 counter 28.0, LYPLA2 counter 48.4 | LYPLA1 conf 40.4 | LYPLA2 conf 53.6
COc1ccc(CCC(=O)NCCS(=O)(=O)N2CCN(c3ccccc3OC)CC2)cc1	none
NC(=O)c1cc([N+](=O)[O-])ccc1NCC1CCCCC1	LYPLA1 counter 24.5, LYPLA2 counter 42.7 | LYPLA1 conf 30.6 | LYPLA2 conf 37.3
O=C(N1CCOCC1)n1nnc2ccccc21	LYPLA1 counter 91.1, LYPLA2 counter 46.9 | LYPLA1 conf 94.1 | LYPLA2 conf 51.5
C=C1/C=C(\C)C(C)(O)CC(O)CC(=O)C(O)C(O)C(C)CC(C)OC(=O)/C(C)=C/CC/C=C/C(OC)C(O)CC(C)C1 (stereo not given)	none (no result: LYPLA1 counter, GSTO1 counter, Fam108B counter, PME-1 inh, LYPLA2 counter)
Cc1ccc(S(=O)(=O)CCC(=O)OCc2nnc(-c3ccccc3)o2)cc1	none (no result: LYPLA1 counter, GSTO1 counter, Fam108B counter, PME-1 inh, LYPLA2 counter)
